From PubChem
PI4K2A block: PI4K2A (human) kinase inhibition | Q9BTU6 | AID 1346378 | activity change, negative = inhibition, % at 76.9 µM | 0.13% of 420,000 active | purified PI4K2A, ADP-Glo luminescence, 1 h; active compounds read low; in the data active = activity change below about -50%; inconclusive = mostly about -30% to -49%;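 also: -100% = wells without enzyme as full effect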
Target sequence (Q9BTU6 whole entry, looked up): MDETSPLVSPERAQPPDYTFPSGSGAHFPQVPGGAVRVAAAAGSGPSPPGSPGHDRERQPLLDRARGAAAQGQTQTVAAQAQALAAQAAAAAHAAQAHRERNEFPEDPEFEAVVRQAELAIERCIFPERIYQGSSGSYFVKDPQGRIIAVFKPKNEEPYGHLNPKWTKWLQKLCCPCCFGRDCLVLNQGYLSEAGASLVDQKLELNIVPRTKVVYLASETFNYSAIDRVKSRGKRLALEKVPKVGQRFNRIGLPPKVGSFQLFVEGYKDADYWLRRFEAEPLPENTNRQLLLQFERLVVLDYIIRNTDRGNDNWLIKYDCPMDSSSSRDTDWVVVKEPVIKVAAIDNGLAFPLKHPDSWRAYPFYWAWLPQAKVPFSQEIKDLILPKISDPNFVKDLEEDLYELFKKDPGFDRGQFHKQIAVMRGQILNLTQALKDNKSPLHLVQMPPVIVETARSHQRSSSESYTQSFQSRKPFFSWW
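PI4K2A activity was measured by ADP-Glo luminescence: enzyme (4 ug/mL stock) and phosphatidylinositol (1.2 mM stock) in Tris pH 7.5/MgCl2/EGTA/Triton X-100 buffer were reacted with ATP (300 microM stock) for one hour at ambient temperature.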
TrxR1 substrate: rat thioredoxin reductase 1 substrate activity; purified TrxR1 substrate turnover, NADPH consumption readout; Potency, µM (doses to about 114 µM), inactives show at the highest dose activity change, negative = substrate turnover; 0.01% of 390,000 active; AID 588456; also: potency is read from the fitted curve at half-maximal effect; nearly all actives have a fitted effect of over 50% in size
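Rat TrxR1, dispensed at 90 nM, was prereduced with 400 uM NADPH (final) for 5 min at ~22 deg C, then incubated with compound 15 min before 400 uM selenite. A first-read NADPH fluorescence drop versus no-compound background flagged substrates.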
PKM2 act: increases activity of human pyruvate kinase M2; purified PKM2, Kinase-Glo ATP luminescence, activation; response scale: 0% is enzyme alone, no compound; P14618; Potency, µM (top dose mostly 57.5 µM), inactives show at the top dose activation, actives largely listed as activators; 0.34% of 260,000 active; AID 1631; also: potency is read from the fitted curve at half-maximal effect; nearly all actives have a fitted effect of over 55% in size
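Kinase-Glo luminescence reports ATP generated from ADP (0.1 mM) and PEP (0.5 mM) by purified hPK-M2 after 1 h at room temperature, pH 7.2 imidazole buffer; intermediate enzyme activity allows detecting inhibitors and activators.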
GALK inhibitor: inhibitors of human galactokinase; Purified GALK, Kinase-Glo residual ATP luminescence; Potency, µM (titrated, usually from 57.5 µM), without a hit: top-dose activity change, negative = inhibition, usual class: inhibitors; 0.007% of 270,000 active; AID 1868; also: potency is read from the fitted curve at half-maximal effect
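Galactose (100 uM) and ATP (35 uM) were turned over by 5 nM GALK for 1 h at RT. Kinase-Glo Plus then converted the remaining ATP into a luminescent signal.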
TrxR1 inh: blocks rat thioredoxin reductase 1; O89049; recombinant rTrxR1, NADPH fluorescence consumption, selenite substrate; Potency, µM (titrated, usually from 114 µM), for the others: at the top dose activity change, negative = inhibition, actives largely listed as inhibitors; 1% of 390,000 active; also: potency is read from the fitted curve at half-maximal effect; nearly all actives have a fitted effect of over 65% in size
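Rat TrxR1 (90 nM in the dispensed reagent) was pre-reduced with 400 uM NADPH for 5 min at room temperature, then incubated with compound for 15 min. After 400 uM selenite was added, NADPH fluorescence (Ex 340/Em 450 nm) was followed for 8 min.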
An asterisk follows results filed as active; i = inactive; u = inconclusive; x = no result shown; [ ] = another dose, or the depositor's remark. Sampled rows, rich in hits. Any-hit rate of the full collection: about 1.2%. Unless noted, calls follow the shape of the dose curve; as a rule, active = well fitted curve in the direction sought with a large enough effect; inconclusive = small, poorly fitted or top-dose-only effect, or another doubt; inactive = no such curve, though single readings can be large; an effect the other way counts as inactive or inconclusive. Unless noted, % is scaled to controls: 0 for no effect and ±100 for the full control effect.

SMILES	PI4K2A block	TrxR1 substrate	PKM2 act	GALK inhibitor	TrxR1 inh
CCCN1CCC(=O)N(CCC#N)CC1	x	-11%	x	x	-17%
Cc1nc(C)c(-c2ccc(SCC(=O)Nc3ccc(Cl)c(Cl)c3)nn2)s1	3	-7%[57.1 µM]	x	x	7%[57.1 µM]
CC(=O)Nc1ccc(C(=O)/C=C/c2ccco2)cc1	-13	-11%	u	-3%	45µM*
Cc1ccc2nc(/C(C#N)=C\c3ccc(N4CCOCC4)o3)[nH]c2c1	-11	5%	-1%	0%	13µM*
CC(C)(C)C(=O)Nc1ccc(Sc2ccc([N+](=O)[O-])cc2)cc1	-8	-7%	0%	-4%	-6%
COc1cc(C=c2c3ccccc3n3c2cc(-c2ccccc2)[n+]3C)cc(OC)c1OC	u	-10%	x	x	50µM*
O=C(NC1CCCCC1)C(c1cccnc1)N(C(=O)CCl)c1cccc(Cl)c1 (stereo unspecified)	19	-2%	-3%	-3%	6.3µM*
O=C(Cn1c(=O)c2cc(Cl)ccc2n2nncc12)Nc1ccccc1	-5	0%	x	x	9%
O=C(c1ccc(NS(=O)(=O)c2cccc3cccnc23)cc1)N1CCOCC1	1	5%	x	x	25%
CCn1c(SCC(=O)NCc2ccco2)nc2ccccc2c1=O	-4	1%	3%	5%	11%
CCCC1Cc2c(sc3ncnc(N)c23)CO1 (stereo unspecified)	-3	39%	0%	0%	50µM*
O=C1CCCC2(O)C1C(c1cccc(Br)c1)NC(=O)N2Cc1ccccc1 (stereo unspecified)	-3	11%	-11%	1%	16µM*
O=C(O)Cc1ccc(O)c(O)c1	0	9%[57.1 µM]	10%	0%	7.5µM*
CCCCCCCCN1C(=O)[C@@H](CC(=O)NCCCOC)C[C@@]2(C(=O)OC)C1=C[C@H](C(C)C)O[C@@H]2C1CC1	-8	x	x	x	x
COc1ccc(/C=C2\N=C(C)OC2=O)cc1OC(C)=O	4	-15%	x	2%	45µM*
CC(C)c1ccc(S(=O)(=O)/N=C2/C=C(Sc3ncn[nH]3)C(=O)c3ccccc32)cc1	-55*	14µM*	-28%	-9%	u
O=C(O)CCc1ccc(-c2ccccc2)n1-c1ccc(C(=O)O)cc1	0	5%	x	3%	79µM*
N#C/C(=C\c1ccc(N2CCOCC2)o1)C(=O)NC1CCCCC1	8	-22%	4%	3%	u
C=CCOC/C=C/C#CCN(Cc1ccc(OC)cc1OC)C(=O)Nc1ccccc1	-2	x	x	x	x
Cc1ccnc(SCc2cc(=O)c(OC(=O)c3ccc([N+](=O)[O-])cc3)co2)n1	7	x	x	x	x
COc1ccc(N2C(=O)CC(NCCNc3ccc([N+](=O)[O-])cn3)C2=O)cc1 (stereo unspecified)	1	-6%	22%	1%	14µM*
Cc1noc(/C=C/c2ccco2)c1S(=O)(=O)N1CCC(C(=O)N(C)Cc2ccccc2)CC1	-16	-12%	u	1%	71µM*
COc1ccc(CN2C(=O)CSCCC2(C)c2nnnn2-c2c(C)cccc2C)cc1 (stereo unspecified)	0	x	x	x	x
COC(=O)c1cc(NC(=S)NC(=O)c2ccccc2)ccc1N1CCOCC1	0	-15%	-9%	6%	28µM*
O=C(C=Cc1ccccc1O)c1ccccc1O	0	2%[57.1 µM]	x	x	-15%[11.4 µM]
SMILES	PI4K2A block	TrxR1 substrate	PKM2 act	GALK inhibitor	TrxR1 inh
CC(/C=N/n1c(-c2ccc(Cl)cc2)n[nH]c1=S)=C\c1ccco1	-5	7%[0.457 µM]	-6%	-1%	u
Cc1ccc(S(=O)(=O)NCC(C)n2nc(C)cc2C)cc1 (stereo unspecified)	3	-1%	-6%	0%	1%
CN1[C@H](Cc2ccccc2)COc2cccc(N3CCCC3)c2S1(=O)=O	2	x	x	x	x
CCCCS(=O)(=O)/C=C\C=C/S(=O)(=O)CCCC	19	9%[57.1 µM]	15%	1%	3.5µM*
COc1cccc(CNC(=O)C2CCCN(c3ncccn3)C2)c1OC (stereo unspecified)	-6	x	x	x	x
CCc1ccc(C(=O)COC(=O)CNC(=O)c2ccco2)cc1	-9	-2%	-1%	2%	8%
C=CC[C@@H](CC(=O)NCCO)C(=O)NC[C@H](OC(=O)[C@@H](CC=C)Cc1ccc(F)cc1)c1ccccc1	-52*	-7%	x	x	11%[57.1 µM]
